HCMV antiviral: blocks human cytomegalovirus replication. HFF cells, HCMV-luciferase reporter, 72 h; stronger effect = lower value. activity change, negative = inhibition, % at 57.5 µM. hit rate 4.5% among 410,000; in the data active means activity change below about -60%; inconclusive means no clear call, values can overlap the other calls; inactive means above about -39%
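After 16 h attachment at 37C, HFF cells received test compound and HCMV-luciferase (1 PFU/cell); reporter luminescence read 72 h later, data normalized against buffer-only and known inhibitor Salinomycin.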
VACV mCherry inh: vaccinia inhibition (mCherry reporter). Vaccinia virus mCherry reporter infection, fluorescence. Potency, µM (doses to about 36.5 µM), for the others: top-dose activity change, negative = inhibition, most hits filed as inhibitors. hit rate 0.63% among 310,000. AID 720579; calls by dose curve; tested in A549 cells; further: potency means the concentration at half of the fitted maximal effect; nearly all actives have a fitted effect of over 35% in size
Vaccinia Venus: inhibitors of vaccinia virus (Venus reporter) | Potency, µM (top dose mostly 36.5 µM), inactives show top-dose activity change, negative = inhibition, usual class: inhibitors | hit rate 0.46% among 330,000 | Vaccinia virus Venus reporter expression, fluorescence; calls by dose curve; tested in A549 cells; further: potency means the concentration at half of the fitted maximal effect; nearly all actives have a fitted effect of over 30% in size
FMDV inh: foot and mouth disease virus antiviral activity; FMDV antiviral cell-based qHTS; AID 1159524; Potency, µM (highest dose often 57.9 µM), without a hit: at the highest dose activity change, negative = inhibition, hits mostly inhibitors; hit rate 1.2% among 410,000; calls by dose curve; tested in HEK293T cells; further: read-out not given here; potency means the concentration at half of the fitted maximal effect; nearly all actives have a fitted effect of over 45% in size
HCV inhibitor: inhibitors of hepatitis C virus infection; Huh7.5.1 HCVcc-Cre infection, luciferase reporter, 44 h; Potency, µM (doses to about 41.8 µM), without a hit: at the top dose activity change, negative = inhibition, most hits filed as inhibitors; hit rate 3.4% among 340,000; AID 651820; active means well fitted inhibition curve with a large enough effect; inconclusive means small, poorly fitted or top-dose-only effect, or another doubt; inactive means no such curve, though single readings can be large or run the other way; further: potency means the concentration at half of the fitted maximal effect
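1,000 cells/well; 4 h culture; + compound; + HCVcc-Cre (~0.5 moi); 44 h; luciferase substrate, RT 15 min; read 15 sec.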
Numbers without * were called inactive; i = inactive; ? = inconclusive; nt = not tested or not shown; [ ] = dose if it differs, or a comment. In the library only some 7.3% were active in any assay of this set; here they are far more common. On the % scale 0 is the no-effect control and ±100 the full control effect.

SMILES	HCMV antiviral	VACV mCherry inh	Vaccinia Venus	FMDV inh	HCV inhibitor
COc1ccc(NC(=O)CSc2oc(-c3cccs3)nc2S(=O)(=O)c2ccc(Br)cc2)c(OC)c1	21	-14%	1%	-11%	nt
CN1CCN(c2ccc(Nc3cc4c(cn3)cc(-c3cccc(F)c3)n4C)cc2)CC1	-21	nt	nt	nt	nt
CN1CCCN(C(=O)[C@@H]2C[C@@H](Sc3nc4ccccc4[nH]3)CN2Cc2ccc(-c3ccccc3)cc2)CC1	nt	-19%	-14%	-4%	nt
Cc1ccc2cc(C#N)c(N3CCCN(C(=S)NCCCN(C)C)CC3)nc2c1	-5	-9%	?	-15%	10µM*
CCN1CSC(=S)N(Cc2ccccc2)C1	?	i	-10%	-21%	11µM*
Cc1ccccc1C1(CC(=O)N2CC3CC4CC(C3)CC2C4)CC(=O)N(Cc2cccnc2)C1=O (centres undefined)	nt	-19%	-10%	7%	nt
Cc1ccc(-n2ncc(C(=O)NC3CCCCC3)c2C2CCN(C(=O)OC(C)(C)C)CC2)cc1	6	i	-1%	-19%	nt
Cc1ccc(NC(=O)c2cc(C)n(-c3cccc(C)c3)c2C)cc1	-5	-27%	-17%	10%	?
CCc1cc(C(=O)NCC2Cc3cc(C)cc(-c4cc(C(C)=O)ccc4F)c3O2)n(C)n1 (centres undefined)	nt	-26%	-23%	-24%	nt
Cc1cccc(Oc2nc(-c3ccccc3)cc(C)c2S(C)(=O)=O)c1C	0	nt	?	?	10µM*
COc1cccc(CNC(=S)NC2CC2)c1	-6	i	-6%	-4%	31%
O=C(/C=C/Nc1ccc(F)c(F)c1)c1cccs1	306	i	-16%	-28%	5%
N/C(=N\OC(=O)c1cc([N+](=O)[O-])ccc1Cl)c1ccccn1	31	-9%	-11%	-14%	11µM*
COc1cc(CNc2nc(C)c([N+](=O)[O-])c(C)c2C#N)cc(OC)c1OC	40	-4%	-15%	25µM*	6.3µM*
O=C(/C=C/c1ccc(F)cc1)NC(=S)NNC(=O)c1cnccn1	24	i	-13%	-5%	?
Cc1nnc(C)c2c(C)n(Cc3ccc4c(c3)OCO4)c(C)c12	?	nt	nt	-22%	4.5µM*
Cc1ccc(N2C(=O)c3n[nH]c(C)c3C2c2ccccc2Cl)cc1 (centres undefined)	?	-17%	-5%	-15%	nt
COc1ccc(NC(=O)c2ccc([N+](=O)[O-])s2)c([N+](=O)[O-])c1	-85*	nt	nt	35%	-8%
CCc1ccc(CNC(=O)c2cccc(-n3c(C)nc4cccnc43)c2)cc1	0	-19%	-25%	?	nt
C/C(=N\Nc1nc2ccccc2s1)c1ccc2c(c1)OCO2	117	i	-13%	26%	?
COc1cccc(/C=N/NC(=O)c2ccc3nc[nH]c3c2)c1O	0	?	-3%	9%	12%
CC(=O)N1CCCc2cc(S(=O)(=O)N3CCCC(C)C3)ccc21 (centres undefined)	-3	i	-6%	5%	1%
c1ccc(CNc2ccnc(-c3cccnc3)n2)cc1	nt	nt	nt	-9%	nt
CCN(Cc1ccc(C#CCCO)cc1)CC1CCCN(CCc2cccc(OC)c2)C1 (centres undefined)	-18	nt	nt	-20%	11µM*
COc1ccc(CCNC(=O)c2c([S-])n(-c3ccc(C)cc3)c3cccc[n+]23)cc1	?	-18%	-13%	0%	11µM*
SMILES	HCMV antiviral	VACV mCherry inh	Vaccinia Venus	FMDV inh	HCV inhibitor
O=C(N/N=C/c1ccccn1)c1cc(-c2ccc(Br)cc2)nc2ccccc12	-100*	?	?	-12%	?
CC(=O)c1sc(-c2ccccc2)cc1N	19	-5%	-21%	13%	8.9µM*
Cc1ccccc1NC(=S)NNc1ncc(C(F)(F)F)cc1Cl	1	-7%	-18%	-26%	-5%
C=CCOC(=O)C1=C(C)Nc2ncnn2C1c1cc(Br)ccc1F (centres undefined)	-28	nt	nt	13µM*	-25%
COc1ccc(S(=O)(=O)N2CCOCC2)cc1NC(=O)C1CC(=O)N(c2ccc3c(c2)OCCO3)C1 (centres undefined)	0	8%	0%	1%	nt
CCOc1ccc(CNC(=O)c2ccc3c(c2)c(C)c(C)n3Cc2ccccc2)cc1OC	?	-18%	-19%	-27%	nt
